ELG1 genotox: inducers of genotoxicity in HEK293T ELG1-luciferase cells | HEK293T ELG1-luciferase reporter, luminescence, 16 h | Potency, µM (titrated, usually from 46 µM), for inactives: at the top dose activity change, positive = activation, actives largely listed as activators | actives 1.3% (n = 330,000) | AID 504466; further: % of control where 0% means no effect; nearly all actives have a fitted effect of over 60% in size
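HEK293T cells expressing luciferase-tagged ELG1 were treated with compound or DMSO for 16 hr at 37°C. Luciferase activity was then read after 30 min with ONE-Glo at room temperature; rising signal flags genetic stress.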
Rab9 promoter act: Rab9 promoter activation; Huh7 Rab9 promoter-luciferase reporter, luminescence, 24 h; Potency, µM (highest dose often 9.22 µM), for the others: at the highest dose activation, negative = inhibition, usual class: activators; actives 2.8% (n = 320,000); AID 485297; further: % of control where 0% means no effect; nearly all actives have a fitted effect of over 60% in size
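Using Huh7 cells stably transfected with Rab9 promoter–luciferase, compounds were incubated 24 h at 37 °C, 5% CO2; luciferase luminescence was read 10 min after reagent addition.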
NPC1 prom act: activators of NPC1 promoter; actives 2.4% (n = 320,000); Potency, µM (doses to about 9.22 µM), for the others: at the highest dose activation, actives largely listed as activators; Huh7 NPC1 promoter luciferase reporter, 24 h; AID 485313; further: % of control where 0% means no effect; nearly all actives have a fitted effect of over 60% in size
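Stable NPC1-promoter luciferase Huh7 line; cpd (DMSO) 24 h, 37 °C, 5% CO2; Amplite luciferase reagent 10 min RT; luminescence readout. qHTS format.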
SMN2 splice enh: enhancers of SMN2 splice variant expression; HEK293 SMN2-luciferase splicing reporter, luminescence, 30-36 h; Potency, µM (top dose mostly 46.1 µM), for the others: at the top dose activity change, positive = activation, most hits filed as activators; AID 1458; actives 2.8% (n = 210,000); further: % of control where 0% means no effect; nearly all actives have a fitted effect of over 55% in size
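HEK293 cells carry an SMN2 […]–luciferase reporter in which exon 7 inclusion puts luciferase in frame. Cells were plated 10-12 h before compound addition, then incubated 30-36 h at 37C. ONE-Glo luminescence was read; sodium butyrate at 4.5 mM final served as control.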
FLuc counter: firefly luciferase modulation, counter-screen for miR-21 project | P08659 | purified FLuc, Km substrates, luminescence inhibition | Potency, µM (titrated, usually from 57.5 µM), for inactives: top-dose activity change, negative = inhibition, actives largely listed as inhibitors | actives 6.9% (n = 360,000) | AID 588342;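 further: plate controls were vehicle for no effect and reference inhibitor for full effect; nearly all actives have a fitted effect of over 55% in size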
Target sequence (P08659 whole entry, looked up): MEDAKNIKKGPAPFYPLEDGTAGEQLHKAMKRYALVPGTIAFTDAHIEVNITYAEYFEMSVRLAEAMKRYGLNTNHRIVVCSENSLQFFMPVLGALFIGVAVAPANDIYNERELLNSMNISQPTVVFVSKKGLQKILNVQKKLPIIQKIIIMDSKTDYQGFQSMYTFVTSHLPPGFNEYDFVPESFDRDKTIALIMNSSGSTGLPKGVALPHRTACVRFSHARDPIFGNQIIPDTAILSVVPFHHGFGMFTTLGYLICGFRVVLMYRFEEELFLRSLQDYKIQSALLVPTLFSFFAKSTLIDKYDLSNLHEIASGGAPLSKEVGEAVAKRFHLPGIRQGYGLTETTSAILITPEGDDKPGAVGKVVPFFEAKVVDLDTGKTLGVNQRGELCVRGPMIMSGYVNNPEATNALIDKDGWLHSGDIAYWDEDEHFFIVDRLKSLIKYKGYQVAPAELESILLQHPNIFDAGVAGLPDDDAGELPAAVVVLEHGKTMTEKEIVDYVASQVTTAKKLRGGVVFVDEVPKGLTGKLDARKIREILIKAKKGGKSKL
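Purified P. pyralis luciferase (10nM final) with 10uM D-luciferin and 10uM ATP (Km levels) in 50mM Tris acetate pH 7.5, 10mM Mg acetate, 0.01% Tween-20, 0.05% BSA; qHTS 6-point titration, ~60 µM downward; luminescence read.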
* hit, by the source's call; u = inconclusive; x = not tested or not shown; [ ] = dose if it differs, or a comment. A selection: hits, their analogues and other compounds. The true share with any hit is near 7.4%. The call rests on the fitted dose curve; in most records, active means well fitted curve in the direction sought with a large enough effect; inconclusive means small, poorly fitted or top-dose-only effect, or another doubt; inactive means no such curve, though single readings can be large; an effect the other way counts as inactive or inconclusive. Potency means the concentration at half of the fitted maximal effect.

SMILES | ELG1 genotox | Rab9 promoter act | NPC1 prom act | SMN2 splice enh | FLuc counter
CC1C/C(=C/c2ccco2)C(=O)/C(=C/c2ccco2)C1 (stereo not given) | u | -1% | -1% | -2% | u
O=C(Nc1nnc(C2CC2)s1)c1ccco1 | u | 3.2µM* | u | 30% | u
CC(=O)NN1C(=O)/C(=C\c2ccc(C)cc2)SC1=S | -1% | 0% | -1% | -18% | u
COc1cc2c(cc1OC)n(CC(=O)c1ccc(F)cc1)c(=O)n1nc(CCn3nc(C)cc3C)nc21 | x | x | x | x | 0%
CCn1cc(C(=O)NCc2ccccc2Cl)c(=O)c2cc(S(=O)(=O)N3CCc4ccccc4C3)ccc21 | x | x | x | 13% | 5%
COc1ccc(N2C(=O)CC(c3ccc(OC(C)C)cc3)C2=O)cc1 (stereo not given) | -2% | 0% | 0% | -10% | -1%
ClCc1csc(-c2ccccc2Cl)n1 | -2% | -1% | -7% | -18% | -6%
Cc1ccccc1NC(=O)CNC(=O)c1ccc(C(F)(F)F)cc1 | 0% | -3% | 7% | 12% | u
COc1cc(NC(=O)CN2C(=O)C(c3ccc(C)cc3)=NC23CCCCC3)cc(OC)c1 | x | x | x | 8% | -1%
CC1=NN(c2ccccc2)C(=O)/C1=C\c1cc(C)n(C)c1C | -7% | 4% | 14% | x | 7.6µM*
O=C(c1cc(-c2ccc(Cl)c(Cl)c2)on1)N1CCCCCC1 | u | 2.8µM* | 2µM* | x | 4.8µM*
CC(Sc1nc2c([nH]c3ccccc32)c(=O)n1-c1ccccc1)c1ccccc1 (stereo not given) | x | x | x | x | -2%
Cc1cc(C)c(NC(=O)Cn2c(=O)n(-c3ccc(F)cc3)c(=O)c3c(C)c(C(=O)N(C)C)sc32)c(C)c1 | x | x | x | x | -3%
O=C(O)Cn1nc(-c2ccccc2)cc1-c1ccccc1 | 2% | 11% | -4% | x | -8%
CN1CCN(c2ccc(-c3ccc4ccccc4n3)cc2)CC1 | -16% | -39% | -34% | -65% | 0.12µM*
CCC(=O)C1=C(c2ccc(Cl)cc2)N(C(=O)CC)n2c(C)nnc2S1 | x | x | x | x | -7%
c1ccc(-c2cn(CC3CCCCC3)nn2)cc1 | u | 2.2µM* | 3.5µM* | x | 15µM*
CCOC(=O)c1ccc(S(=O)(=O)NNC(=O)c2cccc(N(C)C)c2)cc1 | 0% | 18% | 5% | 15% | 19µM*
CCN(CC)S(=O)(=O)c1ccc2c(c1)nc(CN(C)C(=O)c1cccc(Cl)c1)n2C | x | x | x | x | -10%
Cc1cccc(CSCc2ccc(C(=O)NCCc3ccccc3)o2)c1 | x | x | x | x | -19%
COc1ccc(CCNC(=O)Cn2c(=O)n(-c3ccc(OC)c(OC)c3)c(=O)c3ccccc32)cc1OC | x | x | x | -11% | -4%
O=C(N/N=C/c1cc(Br)cc(Br)c1O)c1ccncc1 | u | -28% | -32% | -41% | -18%
O=C1N/C(=N/O)S/C1=C/c1cccc([N+](=O)[O-])c1 | 5% | -1% | 9% | -14% | 21µM*
O=C(CCNC(=O)c1ccccc1Cl)Nc1nc(-c2ccc(F)cc2)cs1 | -2% | 2% | -1% | x | -17%
COC(=O)[C@@]1(Cc2ccc(OC)cc2)[C@H]2c3cc(C(=O)N(C)C)n(CCc4ccc(O)c(OC)c4)c3C[C@H]2CN1C(=O)c1ccccc1 | x | x | x | -2% | x
SMILES | ELG1 genotox | Rab9 promoter act | NPC1 prom act | SMN2 splice enh | FLuc counter
COc1cc(N/N=C(\C)c2ccc(O)c(C)c2)nc(-c2ccccc2)n1 | -7% | -12% | -6% | x | 15µM*
COc1ccc2cc(C(=O)NCc3ccco3)c(=O)oc2c1 | 5.8µM* | u | u | 27% | 6µM*
Cc1cccnc1NC(=O)Nc1ccccc1 | u | 4µM* | u | x | 11µM*
Cc1cc(/C=N\NC(=O)COc2cccc3cccnc23)c(C)n1-c1ccccc1 | 1% | -6% | -1% | x | 1.3µM*
COc1cccc(OCc2cc(C(=O)NCCc3cccc(C)n3)no2)c1 | 0% | -2% | -3% | x | 3%
CC1CCCN(C(=S)Nc2ccc(F)cc2)C1 (stereo not given) | -5% | 3% | -1% | 0% | -18%
COc1ccc(N2CCN(C(=O)CSc3ncccc3-c3nc4ccccc4[nH]3)CC2)cc1 | 3% | -2% | 8% | -31% | 11µM*
COc1cccc(C=O)c1OCCCOc1cccc2cccnc12 | 18µM* | 4.5µM* | u | x | u
Cn1ccnc1SCC(=O)N1CCc2ccccc21 | u | 2.8µM* | 2.2µM* | x | 15µM*
CC1CCC2(CC1)NC(=O)N(CC(=O)Nc1ccc3c(c1)OCCO3)C2=O (stereo not given) | u | 3.5µM* | u | u | 27µM*
COc1ccc(-c2noc(-c3ccoc3C)n2)cc1 | u | 1.6µM* | 2.8µM* | x | 2.4µM*
CCCCN1C(=O)c2[nH]nc(-c3ccccc3O)c2C1c1ccc(C(C)(C)C)cc1 (stereo not given) | x | x | x | 22% | 0%
CCc1ccc(-n2c(C)nc3cc(C(=O)NCCc4ccccc4)ccc32)cc1 | x | x | x | x | 0%
C=CCn1c(C)cc(C(=O)CSc2nnc(Cc3ccccc3)o2)c1C | 1% | 7% | 14% | -7% | 15µM*
c1ccc(CNc2ncnc3c2oc2ccccc23)nc1 | 12% | 24% | 1% | -11% | 19µM*
COC(=O)CSc1nc2ccc(C)cc2cc1C#N | u | 0.79µM* | 3.5µM* | 2.8µM* | u
O=C(Cc1ccccc1[N+](=O)[O-])NCc1ccc2c(c1)OCO2 | u | 1.8µM* | u | 138% | u
O=C(N/N=C/c1c[nH]c2ccccc12)c1ccccc1 | u | u | u | x | 13µM*
C=C1C2=CC(=O)OC(c3ccoc3)[C@]2(C)CCC1[C@]1(C)C=CC(=O)C(C)(C)C1CC(=O)OC (stereo not given in full) | x | x | x | -2% | x
COc1cc2nc(SCc3cccc(Cl)c3)n3nc(CCn4nc(C)cc4C)nc3c2cc1OC | x | x | x | 3% | -1%
CC(=O)Nc1ccc(S(=O)(=O)Nc2cc(-c3cn4ccccc4n3)ccc2C)cc1 | x | x | x | u | 17µM*
Cc1nn(Cc2c(Cl)cccc2Cl)c(C)c1NC(=O)c1cc(C(C)C)on1 | -4% | 0% | 1% | 3.5µM* | -1%
O=Nc1ccc(NOC(=O)c2ccccc2Br)cc1 | 1% | 0% | 7% | 11% | 0.24µM*
Cc1cccc(Nc2nc3ccccc3s2)c1C | 6.5µM* | 2.5µM* | 3.2µM* | 10µM* | 2.4µM*
COc1cc(OC)c(NC(=O)c2ccc3c(Cl)c4c(nc3c2)CCCC4)cc1Cl | x | x | x | -4% | -1%
O=C(CCN1C(=O)c2ccccc2Sc2ncccc21)Nc1ccc(F)cc1F | x | x | x | x | -5%
CCCCCCCC1=CC2=C(Cl)C(=O)C(C)(OC(C)=O)C(=O)C2=CN1C (stereo not given) | x | x | x | -4% | x
COc1cccc(NC2=Nc3cccc4cccc2c34)c1 | 4% | -3% | -3% | 14% | 12µM*

Screening results deposited in PubChem by National Center for Advancing Translational Sciences (NCATS).
